Vaccinia mCherry: inhibitors of vaccinia virus infection (mCherry reporter signal). Vaccinia virus mCherry reporter infection, fluorescence. Potency, µM (highest dose often 36.5 µM), for the others: top-dose activity change, negative = inhibition, actives largely listed as inhibitors. 310,000 tested, 0.63% active. AID 720579; calls by dose curve; tested in A549 cells; also: % is scaled to controls: 0 for no effect and ±100 for the full control effect; nearly all actives have a fitted effect of over 35% in size
Pf growth 96h: inhibits malaria parasite growth, 96 h. P. falciparum luciferase reporter growth, 96 h. Potency, µM (top dose mostly 28.7 µM), without a hit: top-dose activity change, negative = inhibition, usual class: inhibitors. 320,000 tested, 6.9% active; also: % is scaled to controls: 0 for no effect and ±100 for the full control effect
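Readout is luminescence from an integrated firefly luciferase in P. falciparum. Red cells, 2% hematocrit and 0.05% parasitemia final, were cultured with compound through two parasite generations (96 hours) at 37 C, 5% CO2.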
Vaccinia Venus: inhibitors of vaccinia virus (Venus reporter). Vaccinia virus Venus reporter expression, fluorescence. 330,000 tested, 0.46% active. Potency, µM (highest dose often 36.5 µM), inactives show at the top dose activity change, negative = inhibition, most hits filed as inhibitors; calls by dose curve; tested in A549 cells; also: % is scaled to controls: 0 for no effect and ±100 for the full control effect; nearly all actives have a fitted effect of over 30% in size
Pf growth 48h: inhibits P. falciparum growth in the first generation, 48 h; P. falciparum luciferase growth in erythrocytes, 48 h; Potency, µM (highest dose often 28.7 µM), for the others: top-dose activity change, negative = inhibition, hits mostly inhibitors; 310,000 tested, 5.9% active; AID 504832; also: % is scaled to controls: 0 for no effect and ±100 for the full control effect
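Cell-based growth assay: transgenic P. falciparum expressing firefly luciferase, cultured in red cells within RPMI 1640 containing 0.5% w/v Albumax, 24 mM bicarbonate and gentamycin. A drop in luciferase activity indicates inhibition.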
NS1 function inh: inhibitors of influenza NS1 protein function; 270,000 tested, 0.4% active; AID 2326; Potency, µM (highest dose often 46.1 µM), for inactives: top-dose activity, positive = more growth; calls by dose curve; also: actives are rising curves; nearly all actives have a fitted effect of over 50% in size
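Recovery from NS1-induced slow growth read by OD600 in budding yeast switched to galactose assay medium (pH 6.0, -URA) at 1:100 dilution. Compound 23 nl per well; the matching strain lacking NS1 serves as control.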
HCV inh: HCV inhibition | Potency, µM (titrated, usually from 41.8 µM), for the others: at the highest dose activity change, negative = inhibition, usual class: inhibitors | Huh7.5.1 HCVcc-Cre infection, luciferase reporter, 44 h | 340,000 tested, 3.4% active; also: % is scaled to controls: 0 for no effect and ±100 for the full control effect
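HCVcc-Cre virus at an moi near 0.5 was added right after compound to cells cultured 4 h from seeding (1,000 cells/well). Luciferase activity was determined 44 h later, 15 min after substrate addition at RT.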
Numbers without * were called inactive; i = inactive; ? = inconclusive; · = no result given; [ ] = remark or other dose. Shown are actives, neighbours in structure and some others; about 11% of the full set was active somewhere. Unless noted, calls follow the shape of the dose curve; as a rule, active = well fitted inhibition curve with a large enough effect; inconclusive = small, poorly fitted or top-dose-only effect, or another doubt; inactive = no such curve, though single readings can be large or run the other way. Potency is read from the fitted curve at half-maximal effect.

SMILES	Vaccinia mCherry	Pf growth 96h	Vaccinia Venus	Pf growth 48h	NS1 function inh	HCV inh
CCCCOc1ccccc1-c1ccccc1CN1[C@@H](C(C)C)COCCS1(=O)=O	-2%	·	-24%	·	·	?
CCOc1ccc(C(=O)Nc2ccc3c(c2)OCCO3)cc1OC	·	51%	·	122%	-13%	?
CC(=NCC1CCCO1)c1c(O)n(C)c(=O)n(C)c1=O (stereo not drawn)	·	15µM*	·	3%	-10%	13%
Cc1cccc(OC2CCN(Cc3nc(CC4CC4)no3)CC2)c1	-24%	4.7µM*	-16%	9%	-3%	5%
O=Nc1c(O)n(Cc2ccccc2)c2ccccc12	?	-6%	-22%	-19%	-5%	-15%
CCOc1ccc(-c2n[nH]c(C)c2-c2ccccc2OC)c(O)c1	?	-28%	?	3.3µM*	-35%	?
O=C1NCN(c2ccccc2)C12CCN(C(c1ccccc1OC(F)(F)F)c1nnnn1Cc1ccccc1)CC2 (stereo not drawn)	-15%	·	?	·	·	·
Cc1ccc(Sc2ncccc2COC(=O)Nc2c(C)cccc2C)cc1	·	7.4µM*	?	?	12%	?
CCOC(=O)c1c(NC(=O)c2ccc(S(=O)(=O)N3CCOCC3)cc2)sc2c1CCN(C)C2	·	?	·	12µM*	-19%	?
CC(C)C[C@@H](CSc1ccccc1)N1CCN(C)CCC1=O	-5%	-29%	-8%	21%	4%	3%
C=CC[C@@H](Cc1ccc(F)cc1)C(=O)OC[C@@H]1CCCN1C(=O)[C@H](CC=C)CC(=O)N(CCO)Cc1ccccc1	-16%	·	?	·	·	1.4µM*
CCOC(=O)Cn1c(CN2CCOCC2)nc2c1c(=O)[nH]c(=O)n2C	i	10%	0%	-1%	0%	?
CCOc1ccc2nc(NC(=O)CSc3cn[nH]n3)sc2c1	-18%	-25%	-18%	84%	10%	?
Cc1ccc(O)c(C(=O)c2cc(C#N)c3nc4ccccc4n3c2)c1	?	41%	244%	12%	·	5µM*
COc1cc(CNC(=O)CCCCCCC(C)C)ccc1O	-7%	3%	-16%	-9%	-54%	-4%
c1ccc(CN(Cc2ccccc2)c2c3c(nc4ncnn24)CCC3)cc1	·	?	·	?	-5%	-3%
Nc1c(NCc2ccccc2F)c(=O)[nH]c(=O)n1Cc1ccccc1	·	5%	-15%	-17%	6%	-4%
CCC1Oc2ccc(C)cc2N(CC(=O)NCCCN2CCN(Cc3ccccc3)CC2)C1=O (stereo not drawn)	i	59%	-12%	-12%	-11%	?
COc1ccccc1CN(C)C(=O)c1cccc(S(=O)(=O)N2CCN(Cc3ccccc3)CC2)c1	-2%	2%	-17%	?	·	-26%
O=C(N/N=C\c1ccc(CNS(=O)(=O)c2ccc(Cl)cc2)o1)C(=O)Nc1ccc(Oc2ccccc2)cc1	-12%	-7%	2%	1%	17%	13µM*
Cc1ccc(S(=O)(=O)NCC2(c3ccccc3)CCOCC2)cc1	i	35%	-1%	-1%	·	5%
Cc1ccc(N2CCN(S(=O)(=O)c3ccc(C)cc3)CC2)cc1	-17%	4%	-12%	?	-4%	22%
CCOc1ccc(C(=O)NCC(C)CN(C)C)cc1OCC (stereo not drawn)	-5%	·	-8%	8%	6%	5%
Cc1c(C(=O)NCc2cccnc2)sc2nc(-c3ccccc3)cn12	i	?	-24%	?	-8%	2%
COC(=O)[C@]1(CC(C)C)N[C@H](c2ccc(SC3CCCCC3)c(OC)c2)[C@@H]2C(=O)N(C)C(=O)[C@@H]21	?	8.3µM*	-26%	?	·	?
SMILES	Vaccinia mCherry	Pf growth 96h	Vaccinia Venus	Pf growth 48h	NS1 function inh	HCV inh
Cc1cc(NC(=O)CCSc2ccccc2)ccc1Br	-15%	0%	-9%	66%	-7%	1%
CC(C)c1ccc(S(=O)(=O)N2CCN(C(=O)CN3C(=O)c4ccccc4C3=O)CC2)cc1	-3%	·	1%	·	·	7%
CCCCn1c(=O)[nH]c(=O)c2c1ncn2Cc1ccco1	·	?	·	·	-2%	5%
N#Cc1cc(-c2ccccc2)nc(Oc2ccccc2)n1	·	-5%	·	17%	-21%	10µM*
CCN1C(=O)CC(Sc2ccccc2N)C1=O (stereo not drawn)	·	1.5µM*	-19%	5%	-1%	12%
CCN1CCN(c2ccc(S(=O)(=O)N3CCCCC3)cc2NC(=O)COc2cc(C)ccc2Cl)CC1	-20%	1.9µM*	?	12µM*	·	?
O=C(O)c1cccc(NC(=O)c2cccc(S(=O)(=O)N3CCCCC3)c2)c1	-12%	?	-11%	240%	?	1%
CC(Sc1nc(N)cc(N)n1)C(=O)NCCC1=CCCCC1 (stereo not drawn)	·	-21%	·	-3%	·	11%
Cc1ccc(S(=O)(=O)N2[C@@H](c3ccccc3F)C(C(=O)O)=CC[C@H]2c2ccc3c(c2)OCO3)cc1	-8%	12µM*	5%	?	·	-11%[8.37 µM]
O=C(Nc1nnc(-c2cc(Cl)ccc2Cl)o1)c1ccco1	i	28%	-6%	-18%	·	3%
COc1ccccc1N(Cc1ccccc1)S(=O)(=O)c1cccc(C(=O)Nc2cccc(C)n2)c1	·	?	·	9.3µM*	1%	10µM*
CCc1cccc2cc3c(N)c(C(=O)Nc4ccc(S(=O)(=O)N5CCCC5)cc4)sc3nc12	-24%	?	-7%	12µM*	4%	?
N#Cc1nc(Cc2cccc3ccccc23)oc1NCCN1CCCCC1	·	·	·	?	-5%	11µM*
COc1cccc(C(=O)NCCCNC(=O)c2ccccn2)c1	-7%	4.7µM*	0%	9%	6%	15%
O=C(CSc1ccc([N+](=O)[O-])cn1)Nc1ccc2[nH]c(=O)[nH]c2c1	-13%	4.7µM*	-6%	11%	-10%	1%
CCOCC(=O)N1CCN(c2ccc([N+](=O)[O-])cc2)CC1	i	-2%	-16%	5%	6%	3%
CCN(CC)CCNCc1ccc(Br)cc1OCC(=O)NCc1ccccc1	·	52%[5.75 µM]	·	?	2%	?
Cn1c(=O)c2c(nc(NCCO)n2CCCc2ccccc2)n(C)c1=O	·	?	·	-11%	21%	16µM*
O=C(CCl)N1CCN(S(=O)(=O)Cc2ccccc2)CC1	·	13µM*	·	?	·	?
NS(=O)(=O)c1ccc(CCNC(=O)CSc2nc3ccsc3c(=O)n2CCCCCC(=O)O)cc1	i	-19%	-9%	6%	·	?
Cc1ccc(S(=O)(=O)N2CCN(c3ccc([N+](=O)[O-])c(Sc4nncn4C)c3)CC2)cc1	?	232%	-18%	?	28%	?

Screening results from PubChem.
